Consider six compounds from PubChem BioAssay (EPA / NIEHS).

Read-out in test [1]: TIMP metallopeptidase inhibitor 2 (TIMP2), TIMP2 (gene 7077)
Briefly: BSK_KF3CT_TIMP2: BioMAP Diversity Plus: KF3CT Assay for TIMP metallopeptidase inhibitor 2 (TIMP2) Biomarker Activity (AID 2283071). Particulars: primary human keratinocytes with fibroblasts; actives raise or lower the signal. The gist of the method: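 TIMP-2 measured by ELISA at 24 h in human keratinocyte/fibroblast primary co-cultures exposed to chemicals. Both increases and decreases were fitted against DMSO. Parallel cultures were stained with SRB for total protein as an overt-cytotoxicity check.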

Read-out in test [2]: Transforming growth factor beta 1 (TGFb1), TGFB1 (gene 7040)
Briefly: BSK_KF3CT_TGFb1: BioMAP Diversity Plus: KF3CT Assay for Transforming growth factor beta 1 (TGFb1) Biomarker Activity (AID 2283072). Particulars: primary human keratinocytes with fibroblasts; actives raise or lower the signal. The gist of the method:
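ELISA quantifies TGF-b1 at 24 h post-dose in a primary human skin co-culture of keratinocytes and fibroblasts, with gain or loss judged against DMSO. Parallel SRB total-protein staining flags overt cytotoxicity.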

Read-out in test [3]: C-C motif chemokine 2 (Homo sapiens) (UniProt P13500)
Description: BSK_KF3CT_MCP1: BioMAP Diversity Plus: KF3CT Assay for Monocyte Chemoattractant Protein 1 (MCP1/CCL2) Biomarker Activity (AID 2283073). Particulars: primary human keratinocytes with fibroblasts; actives raise or lower the signal. In short, it runs like this:
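Human keratinocyte plus foreskin fibroblast primary co-culture exposed to chemical for 24 h. MCP-1 levels measured by ELISA. Bidirectional curve fitting relative to DMSO negative control as baseline.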

Read-out in test [4]: Matrix Metallopeptidase 9 (MMP9), MMP9 (gene 4318)
Briefly: BSK_KF3CT_MMP9: BioMAP Diversity Plus: KF3CT Assay for Matrix Metallopeptidase 9 (MMP9) Biomarker Activity (AID 2283074).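 As to AC50: MMP9 protein level quantified by ELISA in the co-culture.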 Particulars: primary human keratinocytes with fibroblasts; actives raise or lower the signal. In short, it runs like this: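 ELISA read-out of MMP-9 at 24 h post-dosing in a co-culture of human skin keratinocytes and foreskin fibroblasts. Gain or loss of signal was fitted in both directions against DMSO.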

Read-out in test [5]: urokinase plasminogen activator (uPA), PLAU (gene 5328)
Description: BSK_KF3CT_uPA: BioMAP Diversity Plus: KF3CT Assay for urokinase plasminogen activator (uPA) Biomarker Activity (AID 2283075). Particulars: primary human keratinocytes with fibroblasts; actives raise or lower the signal. In short, it runs like this:
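Skin co-culture (keratinocytes + foreskin fibroblasts), human primary; 24 h post-dose; uPA by ELISA; gain/loss fit vs DMSO baseline.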

Read-out in test [6]: E-selectin (Homo sapiens) (UniProt P16581)
Briefly: BSK_LPS_Eselectin: BioMAP Diversity Plus: LPS Assay for Eselectin Biomarker Activity (AID 2283077). To be noted: primary human HUVEC with PBMC; actives raise or lower the signal. In short, it runs like this:
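Human umbilical vein endothelial cells co-cultured with peripheral blood mononuclear cells under LPS stimulation; E-selectin measured by ELISA 24 h after chemical dosing. Activity fitted bidirectionally against DMSO as negative control and baseline.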

Read-out in test [7]: Interleukin-8 (IL8), CXCL8 (gene 3576)
Briefly: BSK_LPS_IL8: BioMAP Diversity Plus: LPS Assay for Interleukin-8 (IL8) Biomarker Activity (AID 2283078). To be noted: primary human HUVEC with PBMC; actives raise or lower the signal. In short, it runs like this:
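Human umbilical vein endothelial cells co-cultured with PBMC were stimulated with LPS; IL-8 levels were measured by ELISA 24 h after chemical dosing. Activity was fitted bidirectionally against DMSO as negative control and baseline.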

Test [8] can be described thus: BSK_LPS_SRB: Viability Assessment in the BioMAP Diversity Plus: LPS Assay (AID 2283079).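 Also: total protein by sulforhodamine B absorbance as a cytotoxicity measure; measured one day after compound addition.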 To be noted: primary human HUVEC with PBMC. The gist of the method: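 Human umbilical vein endothelial cells co-cultured with PBMC (LPS system) were dosed for 24 h. Total protein was stained with 0.1% sulforhodamine B after 10% TCA fixation, read at 560 nm, and fitted bidirectionally against DMSO baseline.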

Read-out in test [9]: Interleukin-1 alpha (IL1a), IL1A (gene 3552)
Description: BSK_LPS_IL1a: BioMAP Diversity Plus: LPS Assay for Interleukin-1 alpha (IL1a) Biomarker Activity (AID 2283080). Particulars: primary human HUVEC with PBMC; actives raise or lower the signal. In short, it runs like this: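 Human umbilical vein endothelial cells co-cultured with peripheral blood mononuclear cells were LPS-stimulated and exposed to test chemicals for 24 h. IL-1 alpha was quantified by ELISA, with bidirectional curve fitting against DMSO as the negative control and baseline.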

Read-out in test [10]: Monocyte Chemoattractant Protein-1 (MCP1), CCL2 (gene 6347)
Description: BSK_LPS_MCP1: BioMAP Diversity Plus: LPS Assay for Monocyte Chemoattractant Protein-1 (MCP1) Biomarker Activity (AID 2283081).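 As to AC50: co-culture stimulated with LPS; secreted MCP-1 protein quantified by ELISA in culture supernatant.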 To be noted: primary human HUVEC with PBMC; actives raise or lower the signal. In short, it runs like this:
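HUVEC plus PBMC co-culture (human primary cells, LPS system) exposed to test chemical for 24 h; MCP-1 measured by ELISA. Bidirectional curve fitting against DMSO baseline; parallel SRB total-protein staining flags overt cytotoxicity.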

Test [11] is described as follows: BSK_LPS_PGE2: BioMAP Diversity Plus: LPS Assay for Prostaglandin E2 (PGE2) Biomarker Activity (AID 2283082). To be noted: primary human HUVEC with PBMC; actives raise or lower the signal. The gist of the method: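 PGE2 release measured by ELISA in an LPS-activated co-culture of human umbilical vein endothelial cells and peripheral blood mononuclear cells, read at 24 h post-dosing. DMSO served as baseline for bidirectional curve fitting.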

Read-out in test [12]: Macrophage colony-stimulating factor (MCSF), CSF1 (gene 1435)
Description: BSK_LPS_MCSF: BioMAP Diversity Plus: LPS Assay for Macrophage colony-stimulating factor (MCSF) Biomarker Activity (AID 2283083). To be noted: primary human HUVEC with PBMC; actives raise or lower the signal. In short, it runs like this: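 Human umbilical vein endothelial cells co-cultured with peripheral blood mononuclear cells were exposed to compound for 24 h. M-CSF levels were measured by ELISA, and bidirectional curve fitting used DMSO as the negative control and baseline.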

Read-out in test [13]: Tissue Factor, F3 (gene 2152)
Description: BSK_LPS_TissueFactor: BioMAP Diversity Plus: LPS Assay for Tissue Factor Biomarker Activity (AID 2283084). To be noted: primary human HUVEC with PBMC; actives raise or lower the signal. In short, it runs like this:
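Human umbilical vein endothelial cells co-cultured with peripheral blood mononuclear cells were dosed and stimulated with LPS. Cell-surface CD142 was quantified by ELISA at 24 h. Activity was fitted bidirectionally against DMSO baseline.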

Read-out in test [14]: Tumor necrosis factor (Homo sapiens) (UniProt P01375)
Briefly: BSK_LPS_TNFa: BioMAP Diversity Plus: LPS Assay for Tumour Necrosis Factor alpha (TNFa) Biomarker Activity (AID 2283085).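 As to AC50: TNFa protein level quantified by ELISA in the co-culture.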 To be noted: primary human HUVEC with PBMC; actives raise or lower the signal. In short, it runs like this:
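TNFa was quantified by ELISA in LPS-activated co-cultures of human endothelial cells and PBMC, 24 h post-dosing. Both increases and decreases versus DMSO were fitted.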

Read-out in test [15]: Vascular cell adhesion molecule 1 (VCAM1), VCAM1 (gene 7412)
Briefly: BSK_LPS_VCAM1: BioMAP Diversity Plus: LPS Assay for Vascular cell adhesion molecule 1 (VCAM1) Biomarker Activity (AID 2283086). To be noted: primary human HUVEC with PBMC; actives raise or lower the signal. In short, it runs like this:
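VCAM-1 quantified by ELISA in an LPS-activated co-culture of human endothelial cells and peripheral blood mononuclear cells, read 24 h post-treatment. Fitted in both directions versus DMSO; parallel SRB staining flags overt cytotoxicity.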

Read-out in the next test: CD38, CD38 (gene 952)
Briefly: BSK_SAg_CD38: BioMAP Diversity Plus: SAg Assay for CD38 Biomarker Activity (AID 2283087). To be noted: primary human HUVEC with PBMC; actives raise or lower the signal. The gist of the method: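 CD38 quantified by ELISA (fluorescence) in a superantigen-activated endothelial cell–PBMC co-culture at 24 h post-dose. Activity fitted in both directions relative to DMSO; parallel SRB and Alamar Blue cytotoxicity read-outs.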

Read-out in test [16]: Monocyte Chemoattractant Protein-1 (MCP1), CCL2 (gene 6347)
Briefly: BSK_SAg_MCP1: BioMAP Diversity Plus: SAg Assay for Monocyte Chemoattractant Protein-1 (MCP1) Biomarker Activity (AID 2283090). To be noted: primary human HUVEC with PBMC; actives raise or lower the signal. In short, it runs like this: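 Values derive from bidirectional fitting of ELISA-measured MCP1 against DMSO controls. Readings were taken 24 h after dosing human vascular endothelial cells co-cultured with peripheral blood mononuclear cells under superantigen stimulation.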

Read-out in the next test: CD40, CD40 (gene 958)
Description: BSK_LPS_CD40: BioMAP Diversity Plus: LPS Assay for CD40 Biomarker Activity (AID 2283076). Particulars: primary human HUVEC with PBMC; actives raise or lower the signal. In short, it runs like this: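 Primary human umbilical vein endothelial cells co-cultured with peripheral blood mononuclear cells, LPS-stimulated, were dosed with chemical and read 24 h later. CD40 levels were measured by ELISA and fitted bidirectionally against DMSO as negative control and baseline.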

Read-out in another test: CD69, CD69 (gene 969)
Description: BSK_SAg_CD69: BioMAP Diversity Plus: SAg Assay for CD69 Biomarker Activity (AID 2283089). To be noted: primary human HUVEC with PBMC; actives raise or lower the signal. In short, it runs like this:
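Primary human vascular co-culture (umbilical vein endothelium with peripheral blood mononuclear cells) exposed to test chemical for 24 h. CD69 levels quantified by fluorescence ELISA; DMSO served as negative control for bidirectional fitting.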

As usually defined, the AC50 is the concentration giving half of the maximal activity seen.

Calls of active or inactive are those of the source. The calls were made as follows: active = hit-call score of the fitted dose curve at least 0.9, where 1 is the maximum; inactive = score below 0.9.

Sequence of Tumor necrosis factor (Homo sapiens) (P01375 whole entry, looked up): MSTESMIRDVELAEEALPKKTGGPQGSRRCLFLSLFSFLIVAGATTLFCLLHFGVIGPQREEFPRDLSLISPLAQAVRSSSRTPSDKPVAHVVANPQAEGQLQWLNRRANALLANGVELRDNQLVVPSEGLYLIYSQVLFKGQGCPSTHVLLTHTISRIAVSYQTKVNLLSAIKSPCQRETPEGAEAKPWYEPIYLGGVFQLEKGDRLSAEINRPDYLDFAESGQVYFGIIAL
Sequence of E-selectin (Homo sapiens) (P16581 whole entry, looked up): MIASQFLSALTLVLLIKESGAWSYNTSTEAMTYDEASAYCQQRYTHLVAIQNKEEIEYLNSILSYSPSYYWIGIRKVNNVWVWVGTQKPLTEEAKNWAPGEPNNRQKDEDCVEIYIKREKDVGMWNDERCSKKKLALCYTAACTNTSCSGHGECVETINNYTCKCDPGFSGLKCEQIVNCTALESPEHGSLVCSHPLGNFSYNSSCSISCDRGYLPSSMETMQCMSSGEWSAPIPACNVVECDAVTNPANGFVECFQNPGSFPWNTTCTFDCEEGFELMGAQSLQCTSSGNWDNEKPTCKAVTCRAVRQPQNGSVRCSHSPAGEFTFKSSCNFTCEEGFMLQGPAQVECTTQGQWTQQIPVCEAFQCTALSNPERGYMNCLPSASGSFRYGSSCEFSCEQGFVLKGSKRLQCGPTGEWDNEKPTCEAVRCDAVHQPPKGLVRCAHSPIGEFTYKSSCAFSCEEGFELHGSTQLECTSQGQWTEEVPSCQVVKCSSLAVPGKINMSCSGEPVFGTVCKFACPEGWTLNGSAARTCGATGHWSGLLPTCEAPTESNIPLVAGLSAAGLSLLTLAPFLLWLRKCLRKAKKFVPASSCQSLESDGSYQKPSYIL

With `CCOP(=S)(Oc1cnc(C(C)(C)C)nc1)OC(C)C` (stereo unspecified), the concentration at half-maximal activity (AC50) was 38.4 µM (active) in test [1]; 27.1 µM (active) in test [4]; 30.9 µM (active) in test [6]; 30.5 µM (active) in test [7]; 30.3 µM (active) in test [8]; 36.7 µM (active) in [9]. For the same compound, the AC50 was 32.2 µM (active) in test [10]; 31.8 µM (active) in test [11]; 32.6 µM (active) in test [12]; 33.1 µM (active) in test [13]; 36.5 µM (active) in [14]; 32.5 µM (active) in test [15]. The AC50 with CD38, CD38 (gene 952) is 36.2 µM (active); in test [16], 30.7 µM (active). Further, the outcome in [2], in test [3] and in test [5] was inactive.
Take `COP(=O)(NC(C)=O)SC` (stereo unspecified): the result in test [1], in test [2], in test [3], in test [4], in test [5] and in test [6] was inactive. In addition, the result in test [7], in test [8], in [9], in test [10], in test [11] and in [12] was inactive. Besides, the outcome is “inactive” in test [13]; “inactive” in test [14]; “inactive” in test [15]; “inactive” in the test with CD38, CD38 (gene 952); “inactive” in test [16].
In the case of `CN(C)C(=O)Nc1cccc(C(F)(F)F)c1`, the outcome in test [1] is “inactive”; in test [2], “inactive”; in [3], “inactive”; in test [4] it was “inactive”; in test [5] it was “inactive”; in the test with CD40, CD40 (gene 958) it was “inactive”. Further, the result in test [6], in test [7], in [8], in test [9], in [10] and in [11] was inactive. Also, the outcome was “inactive” in [12]; “inactive” in test [13]; “inactive” in test [14]; “inactive” in test [15]; “inactive” in the test with CD38, CD38 (gene 952); “inactive” with CD69, CD69 (gene 969). Moreover, the outcome in test [16] was inactive.
In the case of `CCOP(=S)(OCC)OC(Cl)C(Cl)(Cl)Cl` (stereo unspecified), the outcome in test [1], in test [2], in test [3], in test [4], in [5] and in test [6] was inactive. For the same compound, the result in [7], in test [8], in [9], in [10], in [12] and in test [13] was inactive. Further, the outcome in [15] and in test [16] was inactive. In addition, the AC50 in test [11] was 5.51 µM (active); in test [14], 32.8 µM (active); with CD38, CD38 (gene 952), 30.8 µM (active).
On to `CC1(C(=O)Nc2ccc(O)c(Cl)c2Cl)CCCCC1`, for which the outcome in test [1] is “inactive”; in test [2] it was “inactive”; in test [3], “inactive”; in [4], “inactive”; in [5], “inactive”; with CD40, CD40 (gene 958) it was “inactive”. The result in [7], in test [8], in test [9], in test [10], in [12] and in test [13] was inactive. For the same compound, the outcome in test [14] was “inactive”; in [15], “inactive”; in the test with CD38, CD38 (gene 952), “inactive”; in test [16], “inactive”. The figures for the AC50 in [6] and in test [11] were 16.4 µM (active) and 5.46 µM (active), respectively.
Take `C#CC(C)(C)NC(=O)c1cc(Cl)cc(Cl)c1`: the result in [1], in [2], in test [3], in [4], in [5] and in [6] was inactive. Further, the result in [7], in test [8], in [9], in test [10], in [11] and in [12] was inactive. Further, the outcome in test [13] was “inactive”; in [14], “inactive”; in test [15], “inactive”; with CD38, CD38 (gene 952), “inactive”; in the test with CD69, CD69 (gene 969), “inactive”; in [16], “inactive”.
